Our source for the growth inhibition values is PubChem BioAssay (NCI).

The nature of assay [1]: NCI Yeast Anticancer Drug Screen. Data for the rad50 strain (AID 155).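 Note: 0% = growth of vehicle-only cultures of the same strain.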 To be noted: S. cerevisiae rad50 strain growth inhibition, stronger effect = higher value; at 50.0 µM unless noted. The gist of the method: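 A DNA repair-deficient yeast mutant serves as the test organism; compound-induced growth inhibition is calculated against vehicle-treated cells.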
A short description of assay [2]: NCI Yeast Anticancer Drug Screen. Data for the mec2-1 strain (AID 157). As to conditions: S. cerevisiae mec2-1 strain, stronger effect = higher value; at 50.0 µM unless noted. In short, it runs like this: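 Compounds were applied to mec2-1 yeast cells. Their growth was then compared with that of vehicle-treated cultures to give growth inhibition.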
A short description of assay [3]: NCI Yeast Anticancer Drug Screen. Data for the sgs1 mgt1 strain (AID 161).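 Note: 0% = growth of cultures given vehicle only.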 To be noted: S. cerevisiae sgs1 mgt1 strain, stronger effect = higher value; at 50.0 µM unless noted. In short, it runs like this: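 Percent growth inhibition was derived by comparing compound-exposed mutant yeast with vehicle-exposed cultures. The strain carries alterations in DNA damage repair.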

Assay [4] can be described thus: NCI Yeast Anticancer Drug Screen. Data for the cln2 rad14 strain (AID 165).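 Note: 0% = growth equal to vehicle treated cultures.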 As to conditions: S. cerevisiae cln2 rad14 strain, stronger effect = higher value; at 50.0 µM unless noted. The gist of the method:
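Strain: cln2 rad14 yeast, altered in cell cycle control and DNA damage repair. Read-out: growth inhibition vs vehicle.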

A short description of assay [5]: NCI Yeast Anticancer Drug Screen. Data for the bub3 strain (AID 167). To be noted: S. cerevisiae bub3 mutant strain, stronger effect = higher value; at 50.0 µM unless noted. In short, it runs like this:
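Inhibition values come from growth of compound-treated mutant yeast normalised to vehicle-treated controls.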

A short description of assay [6]: NCI Yeast Anticancer Drug Screen. Data for the mlh1 rad18 strain (AID 175). To be noted: S. cerevisiae mlh1 rad18 strain growth inhibition, stronger effect = higher value; at 50.0 µM unless noted. In short, it runs like this:
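A repair-deficient yeast strain is exposed to test compound, and growth is scored relative to vehicle-treated controls.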

Structures are written as SMILES. The panel holds about 79,000 compounds, 15% with a hit somewhere; the sample as a whole holds those more often. A number with no mark means an inactive call. Active and inactive are the calls of the source. Cut-off read from the data, not from the text of the source: active = growth inhibition above about 70%; inactive = the rest.

Regarding `Clc1nc2n(c1/C=C/c1cccs1)CCS2`, the growth inhibition was 28.4% in assay [1]; 23.2% in assay [2]; 56.4% in assay [3]; 13.9% in assay [4]; 20.6% in assay [5]; 59.5% in assay [6].
Regarding `CC(C)[Si]1(C(C)C)OCC2OC(n3ccc(=O)[nH]c3=O)C([Se]c3ccccc3)C2O[Si](C(C)C)(C(C)C)O1` (stereo unspecified), the growth inhibition is 0% in assay [1]; -22.1% in assay [2]; -25.5% in assay [3]; -17.2% in assay [4]; -49.9% in assay [5]; -61.9% in assay [6].
With `CCOC(=O)NC(=O)c1cn(CCOCCOC(=O)NCCCCCCNC(=O)OCCOCCn2cc(C(=O)NC(=O)OCC)c(=O)[nH]c2=O)c(=O)[nH]c1=O`, the growth inhibition in assay [1] is 5.05%; in assay [2], 24.2%; in assay [3], 25.6%; in assay [4] it was 20.1%; in assay [5], -6.9%; in assay [6] it was 29.6%.
With `Nc1nc(N)c(CCCCc2ccccc2)c(Cc2ccccc2)n1`, the growth inhibition in assay [1] is -10.2%; in assay [2] it was -10.5%; in assay [3], -2%; in assay [4], -40%; in assay [5], 3.7%; in assay [6] it was -7.4%.
Turning to `N#Cc1[nH]c(=O)n(-c2ccc([N+](=O)[O-])cc2)c1N`, the growth inhibition in assay [1] was -29.4%; in assay [2], -59.8%; in assay [3] it was -25.1%; in assay [4], -1.7%; in assay [5], -12.1%; in assay [6] it was -39.9%.
Take `O=C(CSc1nc(-c2ccccc2)c(-c2ccccc2)[nH]1)N/N=C/c1ccc(O)cc1`: the growth inhibition in assay [1] was -8.15%; in assay [2] it was -3.2%; in assay [3], -12.2%; in assay [4] it was -21.9%; in assay [5], 5.6%; in assay [6] it was -25.6%.
As for `COc1ccc(C(=O)CN2CCN(c3ccccc3)CC2)cc1`, the growth inhibition in assay [1] is 14.7%; in assay [2] it was -7.05%; in assay [3] it was 17.1%; in assay [4], -52.6%; in assay [5], 23%; in assay [6], 5.35%.
Take `Cc1cc(Cl)ccc1N=C1NC(=O)C(CC(=O)Nc2ccc([N+](=O)[O-])cc2[N+](=O)[O-])S1` (stereo unspecified): the growth inhibition in assay [1] was 25.1%; in assay [2] it was -4%; in assay [3], 12.1%; in assay [4] it was -58.9%; in assay [5], 13%; in assay [6] it was 33.1%.
Turning to `C=CCOC(=O)C(C)OC(=O)CCC(=O)OC(C)C(=O)OCC=C` (stereo unspecified), the growth inhibition in assay [1] is 5.35%; in assay [2], 4.3%; in assay [3], 4.35%; in assay [4], 3.95%; in assay [5], 6.15%; in assay [6], 4.85%.
Regarding `Cn1c2cccc3nnc4cccc(c4c32)n1C`, the growth inhibition in assay [1] is -37.1%; in assay [2], -9.3%; in assay [3] it was -4.9%; in assay [4], 4.2%; in assay [5] it was -6.65%; in assay [6], -11.8%.
In the case of `O=C(Cc1csc(-c2nc(CC(=O)NNc3ccccc3)cs2)n1)NNc1ccccc1`, the growth inhibition is 12.7% in assay [1]; -3.4% in assay [2]; -27.9% in assay [3]; -38.4% in assay [4]; 2.75% in assay [5]; -12.6% in assay [6].
On to `CN(N=O)C(=O)NCCCCCNC(=O)N(C)N=O`, for which the growth inhibition in assay [1] is 7.6%; in assay [2], 12.8%; in assay [3], 14.1%; in assay [4], -132%; in assay [5], 10.5%; in assay [6], -4.85%.
As for `CCOC(=S)SCC(=O)CSC(=S)OCC`, the growth inhibition in assay [1] was 73.8% (active); in assay [2] it was 12.1%; in assay [3] it was 21.7%; in assay [4], 9.7%; in assay [5], 50.2%; in assay [6], 2.15%.
In the case of `O=C1C(Br)=C[C@H]2C3C=CC(Br)(C3=O)[C@@H]12` (stereo partly specified), the growth inhibition in assay [1] was 20.8%; in assay [2], 14.9%; in assay [3] it was 14.9%; in assay [4], 25.2%; in assay [5], 15.6%; in assay [6], 23.6%.
On to `O=C1CSC(c2ccc(F)cc2F)N1c1nncs1` (stereo unspecified), for which the growth inhibition was 13.4% in assay [1]; -3.7% in assay [2]; 22.8% in assay [3]; -35.2% in assay [4]; -23.8% in assay [5]; 24.2% in assay [6].
With `CC(=O)C[N+](C)(C)C`, the growth inhibition is -12.9% in assay [1]; -17.1% in assay [2]; -14.8% in assay [3]; -7.45% in assay [4]; -20.8% in assay [5]; 12.7% in assay [6].
In the case of `CCN(CC)CCCCCCNc1cc(OC)c(OC)c2c(C)ccnc12`, the growth inhibition in assay [1] is 23.6%; in assay [2] it was 18.1%; in assay [3] it was 5.6%; in assay [4], -14.4%; in assay [5] it was -1.8%; in assay [6], 28.2%.
On to `c1ccc(C2=NN(c3ccccc3)CC2)cc1`, for which the growth inhibition was -8.3% in assay [1]; -3.15% in assay [2]; 0.4% in assay [3]; 9.25% in assay [4]; 9.35% in assay [5]; 2.05% in assay [6].
Regarding `O=c1oc2ccccc2cc1-c1nc2ccccc2c(=O)[nH]1`, the growth inhibition in assay [1] is 17.8%; in assay [2], 8.1%; in assay [3] it was -20.9%; in assay [4] it was 13.7%; in assay [5] it was -4.9%; in assay [6] it was -50.9%.
Regarding `C=C1CC(C)(COc2ccc3ccc(=O)oc3c2)OC1=O` (stereo unspecified), the growth inhibition in assay [1] is 24.4%; in assay [2] it was 15.4%; in assay [3] it was 49%; in assay [4] it was 37.5%; in assay [5] it was 17.6%; in assay [6] it was 41%.
Take `CC1CCCN(CCC(=O)c2ccc(O)cc2)C1` (stereo unspecified): the growth inhibition is 38.2% in assay [1]; 22.5% in assay [2]; 26.3% in assay [3]; 21.2% in assay [4]; 7.35% in assay [5]; 32.4% in assay [6].
